This is part of a sample that, as a whole, favours compounds with a hit. Of some 79,000 tested, about 15% had one in any assay. A number with no mark means an inactive call. Calls of active or inactive are those of the source. No stated cut-off is given here; in the data, active means growth inhibition above about 70%; inactive means the rest.
How the values were obtained:
[1] = NCI Yeast Anticancer Drug Screen. Data for the rad50 strain (AID 155);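 further: 0% = growth of vehicle-only cultures of the same strain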; settings: S. cerevisiae rad50 strain growth inhibition, active compounds read high
Outline: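 Genetically altered yeast (DNA repair pathway); compound treatment; growth inhibition vs vehicle ctrl.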

[2] = NCI Yeast Anticancer Drug Screen. Data for the mec2-1 strain (AID 157); settings: S. cerevisiae mec2-1 strain, active compounds read high
Outline: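 Compounds were applied to mec2-1 yeast cells. Their growth was then compared with that of vehicle-treated cultures to give growth inhibition.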

[3] = NCI Yeast Anticancer Drug Screen. Data for the sgs1 mgt1 strain (AID 161);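 further: 0% = growth of cultures given vehicle only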; settings: S. cerevisiae sgs1 mgt1 strain, active compounds read high
Outline: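 Percent growth inhibition was derived by comparing compound-exposed mutant yeast with vehicle-exposed cultures. The strain carries alterations in DNA damage repair.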

[4] = NCI Yeast Anticancer Drug Screen. Data for the cln2 rad14 strain (AID 165);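 further: 0% = growth equal to vehicle treated cultures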; settings: S. cerevisiae cln2 rad14 strain, active compounds read high
Outline: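 Strain: cln2 rad14 yeast, altered in cell cycle control and DNA damage repair. Read-out: growth inhibition vs vehicle.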

[5] = NCI Yeast Anticancer Drug Screen. Data for the bub3 strain (AID 167); settings: S. cerevisiae bub3 mutant strain, active compounds read high
Outline: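 Yeast carrying a defined mutation is treated with each compound, and growth is compared with that of vehicle-exposed cells to give inhibition.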

[6] = NCI Yeast Anticancer Drug Screen. Data for the mlh1 rad18 strain (AID 175); settings: S. cerevisiae mlh1 rad18 strain growth inhibition, active compounds read high
Outline: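 A repair-deficient yeast strain is exposed to test compound, and growth is scored relative to vehicle-treated controls.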

[7] = at 5.0 µM (retest, dose inferred, filed as 0.5)
[8] = at 50.0 µM (retest, dose inferred, filed as 5.0)

Row | SMILES | growth inhibition [1, 7] [%] | growth inhibition [1, 8] | growth inhibition ([1]; at 50.0 µM) | growth inhibition [2, 7] [%] | growth inhibition [2, 8] | growth inhibition ([2]; at 50.0 µM) | growth inhibition [3, 7] [%] | growth inhibition [3, 8] | growth inhibition ([3]; at 50.0 µM) | growth inhibition [4, 7] [%] | growth inhibition [4, 8] | growth inhibition ([4]; at 50.0 µM) | growth inhibition [5, 7] [%] | growth inhibition [5, 8] | growth inhibition ([5]; at 50.0 µM) | growth inhibition [6, 7] [%] | growth inhibition [6, 8] | growth inhibition ([6]; at 50.0 µM)
1 | Clc1ccc(C2NC(c3ccccc3)c3c(ccc4ccccc34)O2)cc1 (configuration not stated) | -4 | 26% | 70.5% (active) | 7 | 19% | 66.2% | 2 | 39% | 27.1% | 1 | 15% | 81.2% (active) | 3 | 7% | 58.6% | 27 | 53% | 77.7% (active)
2 | CN(C)CCCC(=O)OCC[N+](C)(C)C | -2 | 4% | -39.2% | -4 | 6% | -8.5% | -4 | -2% | -11.2% | -14 | -3% | 64.3% | -1 | 5% | 14.2% | -4 | 5% | -12.5%
3 | CC1CC2(C)ON=C(c3ccccc3)N2c2ccccc2S1 (configuration not stated) | -25 | 98% (active) | 87.7% (active) | -4 | 93% (active) | 90% (active) | -24 | 94% (active) | 82.7% (active) | -6 | 97% (active) | 87% (active) | 10 | 97% (active) | 87% (active) | 4 | 98% (active) | 83.7% (active)
4 | CN(C)C(=O)c1ccccc1SC(=S)NCc1ccccc1 | 0 | 99% (active) | 98.1% (active) | -2 | 99% (active) | 91.3% (active) | 2 | 93% (active) | 95.8% (active) | -3 | 99% (active) | 95.3% (active) | -7 | 99% (active) | 88.2% (active) | -3 | 98% (active) | 96.6% (active)
5 | CCN1C2=NC(=O)N(C)C(=O)C2(Cl)C(C(SC)S(=O)(=O)c2ccc(C)cc2)c2ccccc21 (configuration not stated) | 22 | 22% | 88.1% (active) | 7 | 7% | 86.3% (active) | 15 | 15% | 81.7% (active) | 18 | 18% | 90% (active) | 1 | 1% | 89.5% (active) | 2 | 2% | 84.7% (active)
6 | OC1c2cc(Cl)cc(Cl)c2OC2(N3CCCC3)CCCCC12 (configuration not stated) | 62 | 94% (active) | 81.5% (active) | 37 | 87% (active) | 46.1% | 44 | 87% (active) | 82% (active) | 34 | 47% | 19.1% | 51 | 96% (active) | 73.3% (active) |  |  | 
7 | CC(C)(C)c1ccc(C(=O)C[n+]2ccc(Cl)c3ccc(Cl)cc32)cc1 | 0 | 98% (active) | 99% (active) | 1 | 99% (active) | 99.3% (active) | 0 | 99% (active) | 62.9% | -2 | 97% (active) | 53.5% | 2 | 98% (active) | -1.75% |  |  | 
8 | CC(=O)Nc1ccc(C(=O)C(C)Br)cc1 (configuration not stated) | 38 | 99% (active) | 62.8% | 28 | 99% (active) | 81.8% (active) | 43 | 99% (active) | 80.5% (active) | 24 | 98% (active) | 23.6% | 30 | 99% (active) | 66.1% | 40 | 99% (active) | -30.8%
9 | OC(CN1CCCCC1)c1ccc2c(ccc3ccccc32)c1 (configuration not stated) | 21 | 54% | 83% (active) | 6 | 46% | 50% | 35 | 75% (active) | 88.2% (active) | 19 | 50% | 75% (active) | 25 | 69% | 91.8% (active) | 22 | 61% | 87.5% (active)
10 | C1=Cc2ccccc2/C1=C/c1ccccc1 | -1 | 93% (active) | 86.3% (active) | -32 | 89% (active) | 60.6% | 1 | 97% (active) | 88% (active) | -7 | 56% | 61.8% | -4 | 95% (active) | 96.7% (active) | 0 | 97% (active) | 91.2% (active)
11 | CN(C)CCNC(=O)c1cccc2ccc(-c3ccc(-c4ccccc4)cc3)nc12 | 4 | 99% (active) | 99.2% (active) | -1 | 98% (active) | 99.6% (active) | -1 | 99% (active) | 99.2% (active) | 1 | 99% (active) | 98.5% (active) | -41 | 99% (active) | 99.1% (active) |  |  | 
12 | Cc1c[n+](CC(=O)c2ccc(I)cc2)c(C)s1 | 0 | 13% | -16.2% | -1 | 2% | 4.1% | -1 | 12% | -2.85% | -4 | -5% | 46.3% | -2 | 9% | 1.7% | -2 | -2% | 16.8%
13 | Cc1ccc(C)c(N2C/C(=N\NC(=O)CC#N)C(c3nc4ccccc4s3)C(=O)C2=O)c1 (configuration not stated) | 0 | 1% | 7.9% | 0 | 2% | -0.3% | -3 | -3% | -5.2% | -3 | -1% | 12.6% | 33 | 19% | -0.3% |  |  | 
14 | C/C(=N\NC(=S)Nc1ccc(N(C)C)cc1)c1ccccn1 | -1 | 23% | 72.2% (active) | -4 | 68% | 97.5% (active) | -2 | 74% (active) | 79.7% (active) | 1 | 72% (active) | 31.8% | -1 | 35% | 46.3% | -7 | 78% (active) | 82.3% (active)
15 | Clc1ccc(CN2COc3c(cc(Cl)c4cccnc34)C2)cc1Cl | 43 | 97% (active) | 95.4% (active) | -12 | 97% (active) | 97.5% (active) | 10 | 98% (active) | 70.6% (active) | -11 | 97% (active) | 44.4% | 3 | 97% (active) | -4.9% | 13 | 96% (active) | 47.9%
16 | Cc1nc(N)sc1N=Nc1cc(Cl)c([N+](=O)[O-])cc1Cl | -4 | 26% | 38% | -7 | 33% | 39.5% | 4 | 77% (active) | 70.2% (active) | 4 | 2% | 35.1% | 4 | 7% | 47.5% | 11 | 78% (active) | 78.1% (active)
17 | CC(/C=C1\CCC(CN(C)C)C1=O)c1cccc(Br)c1 (configuration not stated) | -11 | 97% (active) | 93.8% (active) | -1 | 99% (active) | 94% (active) | 5 | 97% (active) | 93.5% (active) | 16 | 98% (active) | 92.2% (active) | 18 | 99% (active) | 92.7% (active) |  |  | 
18 | COc1ccc(N=NN(C)C)cc1 | -13 | 65% | 97% (active) | 13 | 28% | 70.3% (active) | -7 | 35% | 83.7% (active) | -42 | 26% | 76.5% (active) | -12 | 50% | 72% (active) | 17 | 92% (active) | 94.6% (active)
19 | CN(C)c1ccccc1CN1CCCN(Cc2ccccc2N(C)C)C1 | -4 | 7% | 69.8% | 8 | 26% | 50% | 1 | 35% | 75.2% (active) | 0 | 2% | 4.45% | 2 | 6% | 1.5% | 18 | 35% | 63.3%
20 | COC(=O)C1C2CC3c4[nH]c5cc(OC)c(Br)cc5c4CCN3CC2CC(OC(=O)c2cc(OC)c(OC)c(OC)c2)C1OC (configuration not stated) | -4 | 91% (active) | 89.7% (active) | -4 | 74% (active) | 87.5% (active) | -5 | 82% (active) | 86.2% (active) | 8 | 86% (active) | 84.3% (active) | -16 | 87% (active) | 86.2% (active) |  |  | 
